Experimental data: PubChem BioAssay (Tox21)
Values without a mark were called inactive. The call rests on the fitted dose curve.

Assay: qHTS assay to identify small molecule agonists of the estrogen related receptor (ERR) signaling pathway from Tox21 library (AID 1224849); further: nearly all actives have a fitted effect of over 15% in size
Conditions: ERR reporter cell line, ONE-Glo luciferase, 18 h; at 42.5 µM (top of the series)
From the text: National Center for Advancing Translational Sciences [NCATS]
NIH Chemical Genomics Center [NCGC]
U.S. Environmental Protection Agency [EPA]
National Institutes of Environmental Health Sciences [NIEHS]
National Toxicology Program [NTP]
Estrogen related receptors (ERRs), the first orphan nuclear receptors discovered, play an important role in the control of cellular energy metabolism. ERRs are required for high-energy production in response to the environmental challenges. ERR-alpha was also identified as an adverse marker for breast cancer progression; ERR-alpha-positive tumors have a poor prognosis. To screen and to identify environmental compounds that perturb the ERR signaling pathways could provide valuable information for potential therapeutic or preventive measures in the treatment of metabolic disease. For identifying ERR agonists, ERR cell line (provided by NTP) has been used to screen Tox21 10K library.
The ERR cells were dispensed at 2,000 cells/5 ul/well in 1536-well white plates using a Multidrop dispenser. After the assay plates were incubated at a 37 C/5% CO2 incubator for 6 hours, 23 nL of compounds dissolved in DMSO, positive and negative controls or DMSO only was transferred to the assay plate by a pin tool. The plates were incubated at 37 C for 18 hours. 4 ul/well of One-Glo reagent was added into the assay plates using a Flying Reagent Dispenser. After 30-minute incubation at room temperature, the luminescence intensity in the plates was measured using a ViewLux plate reader.
On the % scale 0 is the no-effect control and ±100 the full control effect.

SMILES | activity change, positive = activation [%]
CN(C)CCCN1c2ccccc2CCc2ccc(Cl)cc21 | -18.5

Same assay, conditions: ERR reporter cell line, ONE-Glo luciferase, 18 h; at 92.4 µM (top of the series)

SMILES | activity change, positive = activation [%]
CN(C)CCCN1c2ccccc2CCc2ccc(Cl)cc21 | -78.1

Same assay, conditions: ERR reporter cell line, ONE-Glo luciferase, 18 h; at 92.4 µM (top of the series) unless noted

SMILES | activity change, positive = activation
CC(C)OC(=O)c1ccccc1 | 0.248%
ClC(Cl)(Br)Br | 1.45%
CC(C)NC(=O)NC(C)C | -2.14%
OCCCC1CCCCC1 | -0.619%
NC(=O)Nc1ccccc1 | 8.88%
C=C[Si](OC(=C)C)(OC(=C)C)OC(=C)C | -0.275%
CC(C)=CCCC(C)CC(=O)O (stereo not given) | 3.83%
O=C(O)CN(CCOCCOCCN(CC(=O)O)CC(=O)O)CC(=O)O | 1.46% [at 0.349 µM]
c1ccc(CC2=NCCN2)cc1 | -1.01% [at 42.5 µM]
CC(C[N+](C)(C)C)OC(N)=O (stereo not given) | 3.25% [at 42.5 µM]
CCCCCSCCCCC | 6.38%
CCCCCCCCS(=O)(=O)Cl | 7.34%
CCCC(=O)O[C@]1(C(=O)CO)CC[C@H]2[C@@H]3CCC4=CC(=O)CC[C@]4(C)[C@H]3[C@@H](O)C[C@@]21C | -12.3% [at 42.5 µM]
O=C(CCCN1CCC(O)(c2cccc(C(F)(F)F)c2)CC1)c1ccc(F)cc1 | -10.2% [at 42.5 µM]
CC(=O)Nc1ccc(S(N)(=O)=O)cc1 | 4.26%
CCc1cccc2c(CCO)c[nH]c12 | 6.5% [at 42.5 µM]
CCOc1ccc(C(=O)OCCN(CC)CC)cc1 | 1.57% [at 42.5 µM]
Brc1c(NC2=NCCN2)ccc2nccnc12 | 3.51% [at 42.5 µM]
CC(=O)OCC(=O)[C@@]1(O)CCC2C3CCC4=CC(=O)CC[C@]4(C)C3[C@@H](O)C[C@@]21C (stereo not given in full) | -12.1% [at 42.5 µM]

SMILES | activity change, positive = activation
CCCCCOC(=O)CCCCC | 0.374%
CCc1ccc(O)c(OC)c1 | 4.86%
CCC(C)S (stereo not given) | 2.37% [at 3.27 µM]
NC(=O)COCCN1CCN(C(c2ccccc2)c2ccc(Cl)cc2)CC1 (stereo not given) | 5.27% [at 42.5 µM]
OC1CCCCC1c1ccccc1 (stereo not given) | 0.961%
CCS(=O)(=O)c1ccc(OC)c(C(=O)OC)c1 | 4.43% [at 42.5 µM]
FC1(F)C(F)(F)C(F)(F)C2(F)C(F)(F)C(F)(F)C(F)(F)C(F)(F)C2(F)C1(F)F (stereo not given) | 2.28% [at 42.5 µM]
CCSC(=O)N(CC(C)C)CC(C)C | 3.6%
CC(=O)N(CC(O)CO)c1c(I)c(C(=O)NCCO)c(I)c(C(=O)NCC(O)CO)c1I (stereo not given) | 5.17% [at 42.5 µM]
CCC=O | 0.85%
CN(C)CCCNCCCN(C)C | -4.23%
N[C@H]1CN(c2c(F)cc3c(=O)c(C(=O)O)cn(C4C[C@H]4F)c3c2Cl)CC12CC2 (stereo not given in full) | 5.03% [at 42.5 µM]
COC(=O)c1ccc(C)cc1C1=NC(C)(C(C)C)C(=O)N1 (stereo not given) | 4.81%
N=C(N)c1ccc2cc(OC(=O)c3ccc(N=C(N)N)cc3)ccc2c1 | 0.274% [at 42.5 µM]
CC/C=C\CC/C=C/C(OCC)OCC | 2.27%
CO[C@]12C[C@@H](COC(=O)c3cncc(Br)c3)CN(C)[C@@H]1Cc1cn(C)c3cccc2c13 | 6.2% [at 42.5 µM]
CC1(C)CO[C@@H](CC(=O)O)CN1 | 0.501% [at 42.5 µM]
Cn1c(N)c(N=O)c(=O)n(C)c1=O | -7.21%
CCCCCCCCCCCC | 11.3%
